# From PubChem BioAssay (EPA / NIEHS)
# Inconclusive results are not listed. Calls of active or inactive are those of the source. The calls were made as follows, unless noted: active = hit-call score of the fitted dose curve at least 0.9, where 1 is the maximum; inactive = score below 0.9.
# Experiments:
# [1] = CCTE_Shafer_MEA_dev_firing_rate_mean: CCTE's Neural Network Formation Assay for Mean Firing Rate, Shafer Lab (AID 2284031)
# In short: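 Primary rat cortical neurons on 48-well MEA plates, exposed from plating day 0 with dosing renewed on DIV 5 and 9. Mean well firing rate over active electrodes, recorded days 5, 7, 9, 12, summarised as trapezoidal AUC.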
# [2] = CCTE_Shafer_MEA_dev_per_burst_spike_percent: CCTE's Neural Network Formation Assay for Percent of Spikes in a Burst, Shafer Lab (AID 2284032);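 also: fitted as a decrease in burst spike percentage below DMSO baseline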
# In short: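 Rat primary cortical neurons on 16-electrode MEA wells, dosed from plating day 0 for 12 days with renewal on DIV 5 and 9; spikes-in-bursts percentage averaged over bursting electrodes, collapsed as AUC across days 5, 7, 9, 12; loss direction versus DMSO.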
# [3] = CCTE_Shafer_MEA_dev_active_electrodes_number: CCTE's Neural Network Formation Assay for Number of Active Electrodes, Shafer Lab (AID 2284040; active = hit-call score of the fitted dose curve at least 0.9, where 1 is the maximum;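 also: potency for loss of active electrodes versus DMSO so lower counts are hits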)
# In short: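 Primary rat cortical neurons on 16-electrode MEA wells, exposed from day 0 through day 12 with compound renewed at DIV 5 and 9 feeds. Active electrodes (mean firing ≥5 spikes/min) counted at DIV 5, 7, 9, 12; trapezoidal AUC across days, loss-of-signal versus DMSO.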
# [4] = CCTE_Shafer_MEA_dev_burst_rate: CCTE's Neural Network Formation Assay for Burst Rate, Shafer Lab (AID 2284042)
# In short: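 Primary rat cortical neurons on PEI-coated 48-well MEA plates (laminin added with cells at plating) (16 electrodes/well), exposed from plating to day 12, dosing renewed at DIV 5 and 9. Burst rate averaged over active electrodes, recorded DIV 5, 7, 9, 12, summarized as AUC; loss versus DMSO.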
# [5] = CCTE_Shafer_MEA_dev_bursting_electrodes_number: CCTE's Neural Network Formation Assay for Number of Bursting Electrodes, Shafer Lab (AID 2284043; active = hit-call score of the fitted dose curve at least 0.9, where 1 is the maximum;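 also: potency is for loss of bursting electrodes relative to DMSO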)
# In short: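 Primary rat cortical neurons plated on 16-electrode MEA wells, exposed from day 0 with compound renewed at DIV 5 and 9. Electrodes bursting ≥1 burst per 2 min counted on days 5, 7, 9 and 12; trapezoidal AUC across days, fitted for loss versus DMSO.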
# [6] = CCTE_Shafer_MEA_dev_per_burst_interspike_interval: CCTE's Neural Network Formation Assay for Burst Interspike Interval, Shafer Lab (AID 2284044);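 also: mean spike spacing inside bursts as AUC over recordings on days 5 7 9 12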
# In short: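 Spontaneous activity of maturing rat cortical networks is recorded on DIV 5, 7, 9 and 12 under chronic compound exposure beginning at plating. Endpoint: burst interspike interval well-mean, collapsed into trapezoidal AUC and fitted in the negative direction relative to DMSO.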
# [7] = CCTE_Shafer_MEA_dev_burst_duration_mean: CCTE's Neural Network Formation Assay for Mean Burst Duration, Shafer Lab (AID 2284045)
# In short: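 Primary rat cortical neurons on 48-well 16-electrode MEA plates, exposed from day 0 with renewal at DIV 5 and 9; spontaneous activity recorded on days 5, 7, 9, 12. Well-mean burst duration across bursting electrodes, collapsed as trapezoidal AUC; DMSO baseline.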
# [8] = CCTE_Shafer_MEA_dev_interburst_interval_mean: CCTE's Neural Network Formation Assay for Mean Interburst Interval, Shafer Lab (AID 2284046);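 also: well-mean interburst interval of bursting electrodes as AUC over four recording days; curve fitted for decrease in interburst interval relative to DMSO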
# In short: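 Recordings on days 5, 7, 9 and 12 give well-mean interburst interval across actively bursting electrodes, summarized as area under the curve. Cultures: rat cortical neurons, continuous exposure from day 0, compound renewed at feeds; decrease analyzed versus DMSO.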
# [9] = CCTE_Shafer_MEA_dev_inter_network_spike_interval_mean: CCTE's Neural Network Formation Assay for Mean Inter-network Spike Interval, Shafer Lab (AID 2284047)
# In short: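 Primary rat cortical neurons on 16-electrode MEA wells, exposed from plating day 0 through DIV 12, compound renewed at DIV 5 and 9 media changes. Mean interval between network-spike peaks recorded DIV 5, 7, 9, 12; collapsed as trapezoidal AUC, fitted downward versus DMSO.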
# [10] = CCTE_Shafer_MEA_dev_network_spike_number: CCTE's Neural Network Formation Assay for Number of Network Spikes, Shafer Lab (AID 2284048)
# In short: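 Primary rat cortical neurons on PEI/laminin 48-well MEA plates, dosed from plating day 0 for 12 days, renewed at DIV 5 and 9. Network spike counts recorded DIV 5, 7, 9, 12, collapsed as trapezoidal AUC; DMSO baseline.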
# [11] = CCTE_Shafer_MEA_dev_network_spike_peak: CCTE's Neural Network Formation Assay for Mean Number of Electrodes in Network Spike, Shafer Lab (AID 2284049)
# In short: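 Network-spike peak electrode count from recordings on days 5, 7, 9 and 12 was combined as trapezoidal area under the curve. Rat cortical cultures were treated continuously from plating, with compound renewed at each feed (DIV 5, 9); fits versus DMSO.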
# [12] = CCTE_Shafer_MEA_dev_spike_duration_mean: CCTE's Neural Network Formation Assay for Mean Spike Duration, Shafer Lab (AID 2284051);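 also: mean network spike duration pooled as area under curve over DIV 5 to 12 recordings; potency for a decrease in mean network spike duration versus DMSO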
# In short: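 Primary rat cortical neurons on 16-electrode MEA wells (PEI-coated, laminin in plating drop), exposed from plating through DIV 12 with compound renewed at DIV 5 and 9. Mean network-spike duration recorded DIV 5, 7, 9, 12; trapezoidal AUC across days, DMSO baseline.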
# [13] = CCTE_Shafer_MEA_dev_per_network_spike_spike_number_mean: CCTE's Neural Network Formation Assay for Mean Number of Spikes in a Network Spike, Shafer Lab (AID 2284053)
# In short: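 Primary rat cortical neurons on 48-well, 16-electrode MEA plates were exposed from plating to DIV 12, with dosing renewed on DIV 5 and 9. Spikes per network spike (0.05 s peak window) were recorded on DIV 5, 7, 9 and 12 and collapsed as trapezoidal AUC versus DMSO.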
# [14] = CCTE_Shafer_MEA_dev_per_network_spike_spike_percent: CCTE's Neural Network Formation Assay for Percent of Spikes in a Network Spike, Shafer Lab (AID 2284054)
# In short: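 Rat primary cortical neurons were grown on 48-well MEA plates (16 electrodes/well), exposed from plating day 0 through day 12, with treatment renewed on DIV 5 and 9. Percent of spikes within 0.05 s network-spike peaks was measured, summarised as AUC across days 5, 7, 9, 12.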
# [15] = CCTE_Shafer_MEA_dev_LDH: CCTE's Lactate Dehydrogenase Assay for Cytotoxicity in the Neural Network Formation Assay, Shafer Lab (AID 2284068; active = hit-call score of the fitted dose curve at least 0.9, where 1 is the maximum;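 also: exposure for twelve days from plating with re-dosing on DIV 5 and 9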)
# In short: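 Primary rat cortical neurons were plated on PEI/laminin MEA plates and exposed from day 0 for twelve days, with compound renewed at DIV 5 and 9. Cytotoxicity was determined by spectrophotometric LDH assay relative to DMSO.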
# [16] = CCTE_Shafer_MEA_dev_mutual_information_norm: CCTE's Neural Network Formation Assay for Mutual Information Normalization, Shafer Lab (AID 2284091)
# In short: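 Primary rat cortical neurons on PEI-coated 48-well MEA plates, 1.5 x 10^5 cells/well, exposed from day 0 through day 12 with re-dosing at DIV 5 and 9. Mutual information between electrodes recorded days 5, 7, 9, 12; trapezoidal AUC, loss-of-signal fit versus DMSO.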
# [17] = UKN2_HCS_IMR90_neural_migration: University of Konstanz (UKN) Leist Lab Neural Crest Cell Migration Assay in human induced IMR90 Pluripotent Stem Cells (UKN2) (AID 2284204); details: actives raise or lower the signal
# In short: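 iPSC-derived IMR90 neural crest cells seeded around stoppers on PLO/laminin/fibronectin; migration started in N2-S medium with EGF/FGF, compounds added after 24 h for 24 h. Migration into cell-free area imaged after calcein-AM/Hoechst staining; bidirectional fit versus DMSO.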
# [18] = IUF_NPC1b_proliferation_BrdU_72hr: Leibniz Research Institute for Environmental Medicine (IUF) 72-hour Neural Progenitor Cell Bromodeoxyuridine (BrdU) Proliferation Assay (NPC1b) (AID 2284207)
# In short: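 BrdU luminescence ELISA quantified DNA synthesis over the last 16 h of a 72 h exposure, fitted against DMSO. Primary hNPC spheres from gestational week 16-19 cortex grown with EGF/FGF at 37C, pH 7.2-7.6.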
# [19] = IUF_NPC1a_proliferation_area_72hr: Leibniz Research Institute for Environmental Medicine (IUF) 72-hour Neural Progenitor Cell Proliferation Area Assay (NPC1a) (AID 2284208)
# In short: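 Measured in 3D suspension: each well held one primary hNPC sphere grown with EGF and FGF at pH 7.2-7.6. Compound stayed on for 72 h, then area was imaged; spheres lacking growth factors defined reduced proliferation.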
# [20] = IUF_NPC1_viability_72hr: Viability Assessment at 72 hours in the Leibniz Research Institute for Environmental Medicine (IUF) Neural Progenitor Cell Proliferation Assay (NPC1) (AID 2284209)
# In short: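 Single spheres (0.25-0.35 mm) of human fetal cortex-derived neural progenitor cells were grown in proliferation medium with EGF and FGF at 37C and 5% CO2. They were exposed for 72 h without renewal, and viability was read by alamar blue resorufin fluorescence.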
# [21] = CCTE_Mundy_HCI_Cortical_Synap_Neur_Matur_NeuriteSpotCountPerNeuriteLength: CCTE's Synaptogenesis and Neurite Maturation Assay in rat cortical cells for Neurite Spot Count per Neurite Length, Mundy Lab (AID 2284210)
# In short: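 Rat primary cortical cultures, AraC added at DIV 5 to suppress glia; chemical exposure from DIV 7 to DIV 12. Fixed cells stained for MAP2 and synaptophysin plus Hoechst; synaptophysin puncta per neurite length quantified by high-content imaging, relative to DMSO.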
# [22] = CCTE_Mundy_HCI_Cortical_Synap_Neur_Matur_BPCount: CCTE's Synaptogenesis and Neurite Maturation Assay in rat cortical cells for Branch Point Count, Mundy Lab (AID 2284211)
# In short: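 Rat primary cortical cultures, AraC added DIV 5; chemicals dosed DIV 7 through DIV 12. Fixed cells stained for MAP2, synaptophysin and Hoechst; neurite branch points counted by automated high-content imaging, fitted relative to DMSO.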
# [23] = CCTE_Mundy_HCI_Cortical_NOG_NeuriteCount: CCTE's Neurite Outgrowth Assay in rat cortical cells for Neurite Count, Mundy Lab (AID 2284212);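 also: cells fixed about two days after chemical exposure began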
# In short: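 Neurite number per cell from high-content imaging of betaIII-tubulin immunostaining, with Hoechst nuclear counterstain.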
smiles,measurement,setting,value
CCCCCC(C)(CC)C(=O)NC (stereo not drawn),outcome,[1],inactive
same,AC50,[2],74.5 µM (active)
same,AC50,[3],50 µM (active)
same,outcome,[4],inactive
same,AC50,[5],50 µM (active)
same,outcome,[6],inactive
same,outcome,[7],inactive
same,outcome,[8],inactive
same,outcome,[9],inactive
same,outcome,[10],inactive
same,outcome,[11],inactive
same,AC50,[12],9.92 µM (active)
same,outcome,[13],inactive
same,outcome,[14],inactive
same,AC50,[15],50 µM (active)
same,outcome,[16],inactive
same,outcome,[17],inactive
same,AC50,[18],85.3 µM (active)
same,outcome,[19],inactive
same,outcome,[20],inactive
same,outcome,[21],inactive
same,outcome,[22],inactive
same,outcome,[23],inactive
